From PubChem BioAssay (NCI) come the findings set out here.

Some test systems named below: T-47D breast; BT-549 breast; MDA-MB-435 melanoma; SW-620 colon; MCF7 breast; HCT-116 colon; HCC-2998 colon; KM12 colon.
What all share (assay): NCI-60 one-dose screen, 48 h (100 = growth as untreated, 0 = no growth, -100 = all killed)
Holding throughout (details): 10 µM unless noted

Structures are written as SMILES. The panel holds about 83,000 compounds, 20% with a hit somewhere; the sample as a whole holds those more often.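 Compound tested at a single concentration for 48 hours in 96-well plates; a percent growth value below 10 was scored as active.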 A number with no mark means an inactive call. The source made the active and inactive calls.

`COc1cnc2c(c1)C(=O)c1c-2n(CCCN2CCOCC2)c(=O)c2cc(F)ccc12`: the growth with T-47D breast is -16% (active); in the assay with BT-549 breast it was 13.3%; with MDA-MB-435 melanoma, -14.2% (active); in the assay on SW-620 colon, 6.66% (active); with MCF7 breast, 1.93% (active); in the assay with HCT-116 colon, -77.1% (active). The growth was 13.2% in the assay with HCC-2998 colon and -14.4% (active) with KM12 colon.
As to `CC(=O)[C@H]1CC[C@H]2[C@@H]3C[C@H](C)C4=CC(=O)CC[C@]4(C)[C@H]3C(=O)C[C@]12C`, the growth in the assay with T-47D breast is 87.5%; in the assay on BT-549 breast, 98%; with MDA-MB-435 melanoma, 119%; with SW-620 colon, 98.6%; in the assay on MCF7 breast it was 99.3%; in the assay with HCT-116 colon, 93.1%. For the same compound, in the assay with KM12 colon, the growth is 110%.
On to `Cc1ccc(C(=O)Cc2ccccc2)c(O)c1`, for which the growth was 95.8% in the assay on T-47D breast; 105% with BT-549 breast; 115% in the assay on MDA-MB-435 melanoma; 105% in the assay with SW-620 colon; 99.9% in the assay with MCF7 breast; 108% in the assay with HCT-116 colon. Also, the growth in the assay on KM12 colon was 110%.
Take `CCCn1c(N)c(C(=O)CNc2ccc(I)cc2)c(=O)[nH]c1=O`: the growth in the assay on T-47D breast is 94.9%; in the assay with BT-549 breast, 61.4%; with MDA-MB-435 melanoma it was 51.1%; in the assay on SW-620 colon it was 35.3%; in the assay on MCF7 breast, 57.1%; with HCT-116 colon it was 32.3%. In addition, the growth in the assay on HCC-2998 colon was 74.2%; in the assay with KM12 colon, 43.7%.
Consider `NC(=N\N=C/Cc1ccccc1)/C(N)=N\N=C\Cc1ccccc1`, for which the growth with T-47D breast was 91.7%; with BT-549 breast it was 104%; in the assay on MDA-MB-435 melanoma, 107%; with SW-620 colon, 104%; in the assay with MCF7 breast it was 101%; with HCT-116 colon it was 108%. Further, the growth in the assay on KM12 colon was 104%.
`Cc1ccc2nc(-c3ccc(N(C)C)c(Br)c3)cn2c1`: the growth with T-47D breast is 109%; with BT-549 breast, 71.4%; with MDA-MB-435 melanoma, 63.4%; in the assay on SW-620 colon, 100%; in the assay with MCF7 breast it was 76.8%; in the assay with HCT-116 colon, 33%. In addition, the growth in the assay on HCC-2998 colon is 100%; with KM12 colon, 95.4%.
With `FCc1ncc(-c2ccc(C(F)(F)F)cc2)c(NC2CCCCCC2)n1`, the growth in the assay with T-47D breast is -10.9% [100 µM] (active); with BT-549 breast, -50.1% [100 µM] (active); in the assay on MDA-MB-435 melanoma, -6.34% [100 µM] (active); in the assay with SW-620 colon, 4.08% [100 µM] (active); with MCF7 breast, 1.01% [100 µM] (active); with HCT-116 colon, -2.53% [100 µM] (active). Also, the growth in the assay with KM12 colon is -59.8% [100 µM] (active).
Regarding `COc1ccc(NS(=O)(=O)N2CCCCC2)cc1`, the growth is 95.3% in the assay on T-47D breast; 104% in the assay with BT-549 breast; 116% with MDA-MB-435 melanoma; 98% with SW-620 colon; 108% in the assay with MCF7 breast; 103% with HCT-116 colon. Besides, the growth with KM12 colon was 110%.
For the compound `COc1cc(/C=C2\CN(C)CC3=C2Nc2nc(SC)[nH]c(=O)c2C3c2cc(OC)c(OC)c(OC)c2)cc(OC)c1OC` (configuration not stated), the growth in the assay with T-47D breast was 85.4%; in the assay with BT-549 breast it was 54.9%; with MDA-MB-435 melanoma, 2.77% (active); with SW-620 colon it was 11.7%; in the assay with MCF7 breast, 33.5%; with HCT-116 colon it was -46.3% (active). The results for the growth in the assay with HCC-2998 colon and in the assay with KM12 colon were 49.9% and 37.2%, respectively.
Take `CC(NC(=O)Oc1cccc2ccccc12)c1ccccc1` (configuration not stated): the growth was 92.7% with T-47D breast; 106% in the assay with BT-549 breast; 102% with MDA-MB-435 melanoma; 98.6% with SW-620 colon; 87.8% in the assay on MCF7 breast; 105% with HCT-116 colon. Also, the growth with KM12 colon is 99.8%.
In the case of `O=C(CSc1ncc(-c2ccccc2)n1-c1ccccc1)Nc1ccc(-c2nc3ccccc3s2)cc1`, the growth with T-47D breast is 56.3%; in the assay with BT-549 breast it was 103%; in the assay with MDA-MB-435 melanoma, 55.9%; in the assay on SW-620 colon, 64.4%; in the assay on MCF7 breast, 31.2%; in the assay on HCT-116 colon, 42.1%. Besides, in the assay on KM12 colon, the growth is 51.1%.
`C1CCC(C(CC2CCCCN2)C2CCCCC2)CC1` (configuration not stated): the growth is -48.9% (active) in the assay with T-47D breast; 41.1% with BT-549 breast; -73.8% (active) with MDA-MB-435 melanoma; -84.6% (active) in the assay on SW-620 colon; -62.6% (active) in the assay on MCF7 breast; -94.1% (active) in the assay on HCT-116 colon. Also, in the assay on KM12 colon, the growth is -54.1% (active).
With `Nc1nc(SCc2cccnc2)c2ncn(C3OC(CO)C(O)C3O)c2n1` (configuration not stated), the growth with T-47D breast was 110%; with BT-549 breast, 98.1%; with MDA-MB-435 melanoma it was 104%; with SW-620 colon, 97.9%; with MCF7 breast, 94.9%; with HCT-116 colon, 93.8%. Besides, the values for the growth with HCC-2998 colon and with KM12 colon were 96.6% and 98.4%, respectively.
For the compound `CCCCCCCC[Si](OCC)(OCC)OCC`, the growth in the assay with T-47D breast was 96.2%; with BT-549 breast, 99.1%; with MDA-MB-435 melanoma, 109%; in the assay on SW-620 colon, 105%; with MCF7 breast, 98.3%; with HCT-116 colon, 101%. For the same compound, the growth is 105% with HCC-2998 colon and 103% in the assay with KM12 colon.
With `Cc1cc2ccccn2c1C(=O)c1ccc(C(=O)c2ccccc2)cc1`, the growth was 77.3% in the assay with T-47D breast; 92.5% with BT-549 breast; 91.3% with MDA-MB-435 melanoma; 84.2% with SW-620 colon; 96.5% with MCF7 breast; 88.7% in the assay on HCT-116 colon. Also, the growth in the assay with HCC-2998 colon is 83.8%; in the assay on KM12 colon, 113%.
`ICCC(c1ccccc1)(c1ccccc1)c1ccccc1`: the growth in the assay with T-47D breast is 39.2%; in the assay on BT-549 breast it was 54.6%; in the assay on MDA-MB-435 melanoma, 35.9%; with SW-620 colon it was 80.7%; with MCF7 breast, 35.1%; with HCT-116 colon it was 33.2%. Also, in the assay on KM12 colon, the growth is 57.7%.
As for `Cn1cc(NC(=O)Nc2cc(C(=O)O)n(C)c2)cc1C(=O)O`, the growth was 107% in the assay on T-47D breast; 125% with BT-549 breast; 115% in the assay with MDA-MB-435 melanoma; 96.3% with SW-620 colon; 116% with MCF7 breast; 102% with HCT-116 colon. The growth in the assay on HCC-2998 colon is 107%; in the assay with KM12 colon it was 98.6%.
